Values joined by “and” are separate entries in the source; they are usually repeats but may differ in a detail not shown here. Identical values can stand only once. Records with an inconclusive call do not appear. A call without a number means that no potency is given here. Active and inactive are the calls of the source. Calls come from the whole dose curve; as a rule, active = well fitted activation curve with a large enough effect in the repeat runs; inconclusive = weak or mixed curves, or effect the other way; inactive = no such curve, though single readings can be large or run the other way.
Potency is the fitted concentration of half-maximal effect.

A short description of the experiment: qHTS assay to identify small molecule agonists of the estrogen related receptor signaling pathway with the pleiotropic PPARgamma coactivator (PGC) from Tox21 10K library (AID 1224842). Note: nearly all actives have a fitted effect of over 15% in size. Particulars: PGC/ERR reporter cell line, luciferase ONE-Glo, 18 h; series mostly up to 92.4 µM. An excerpt: National Center for Advancing Translational Sciences [NCATS] NIH Chemical Genomics Center [NCGC] U.S. Environmental Protection Agency [EPA] National Institutes of Environmental Health Sciences [NIEHS] National Toxicology Program [NTP] Assay overview: Estrogen related receptors (ERRs), the first orphan nuclear receptors discovered, play an important role in the control of cellular energy metabolism. ERRs are required for high-energy production in response to the environmental challenges. The pleiotropic PPARgamma coactivator (PGC) is a major partner of ERR and a key regulator in energy homeostasis. Together they have been implicated in the etiology of metabolic disorders such as Type 2 diabetes and metabolic syndrome. ERR-alpha was also identified as an adverse marker for breast cancer progression; ERR-alpha-positive tumors have a poor prognosis. To screen and to identify environmental compounds that perturb the PGC/ERR signaling pathways could provide valuable information for potential therapeutic or preventive measures in the treatment of metabolic disease. For identifying PGC/ERR agonists, PGC/ERR cell line (provided by NTP) has been used to screen Tox21 10K library.
Assay Protocol Summary: The PGC/ERR cells were dispensed at 2,000 cells/5 ul/well in 1536-well white plates using a Multidrop dispenser. After the assay plates were incubated at a 37 C/5% CO2 incubator for 6 hours, 23 nL of compounds dissolved in DMSO, positive and negative controls or DMSO only was transferred to the assay plate by a pin tool. The plates were incubated at 37 C for 18 hours. 4 ul/well of One-Glo reagent was added into the assay plates using a Flying Reagent Dispenser. After 30-minute incubation at room temperature, the luminescence intensity in the plates was measured using a ViewLux plate reader.
In the case of `CCOC(=O)C(C)(C)Oc1ccc(Cl)cc1`, the Potency result was “inactive”.

Regarding `CCN(CC)CCOC(=O)c1ccc(N)cc1`, the Potency entry was “inactive”.

On to `COC1=CC(=O)C[C@@H](C)[C@]12Oc1c(Cl)c(OC)cc(OC)c1C2=O`, for which the Potency entry is “inactive”.

In the case of `O=C(O)CN(CC(=O)O)CC(=O)O`, the Potency entry is “inactive”.

For the molecule `CC1(C)O[C@@H]2[C@@H](CO[C@@]3(COS(N)(=O)=O)OC(C)(C)O[C@@H]23)O1`, the Potency entry is “inactive”.

Regarding `O=C(OCc1ccccc1)c1ccccc1`, the Potency entry was “inactive”.

As for `CCCCNC(=O)NS(=O)(=O)c1ccc(N)cc1`, the Potency entry is “inactive”.

As for `Cc1cccc(C)c1O`, the Potency result is “inactive”.

Consider `OC[C@@H](O)[C@@H](O)[C@H](O)[C@H](O)CO`, for which the Potency result was “inactive”.

As for `CC(C)CC(C)CC(O)CC(C)C` (stereo not given), the Potency result is “inactive”.

As for `CN(C)C=O`, the Potency entry is “inactive”.

For `CCCCOCCOCCOC(C)=O`, the Potency entry was “inactive”.

As to `O=C(O)CCCCC1CCSS1` (stereo not given), the Potency entry is “inactive”.

Take `Cc1cccc2ccccc12`: the Potency entry is “inactive”.

As to `C=C(C)C(N)=O`, the Potency entry was “inactive”.

Take `COC(=O)C1CCC(C(=O)OC)CC1` (stereo not given): the Potency entry was “inactive”.

For `Cc1ccc(O)c(-n2nc3ccccc3n2)c1`, the Potency was 27.1 µM (active) and 8.63 µM (active) and 11.9 µM (active).

On to `OCCCc1ccccc1`, for which the Potency entry is “inactive”.

Regarding `NC(=O)N/N=C/c1ccc([N+](=O)[O-])o1`, the Potency result is “inactive”.

Turning to `O=c1cc[nH]c(=O)[nH]1`, the Potency entry is “inactive”.

Take `Oc1cccc(O)c1`: the Potency entry is “inactive”.

Consider `C[C@]12CC[C@@H]3c4ccc(O)cc4C[C@@H](CCCCCCCCCS(=O)CCCC(F)(F)C(F)(F)F)[C@H]3[C@@H]1CC[C@@H]2O` (stereo not given in full), for which the Potency result was “inactive”.

On to `CC(C)Cc1ccc(C(C)C(=O)O)cc1` (stereo not given), for which the Potency result was “inactive”.

With `CCCCCCCCOc1ccc(C(=O)c2ccccc2)c(O)c1`, the Potency entry is “inactive”.

Turning to `COC(=O)c1ccc(C=O)cc1`, the Potency result was “inactive”.

For the molecule `C=C(C)OC(C)=O`, the Potency entry is “inactive”.

Consider `O=C1CCCCCN1`, for which the Potency entry was “inactive”.

In the case of `CO[C@H]1C=CO[C@@]2(C)Oc3c(C)c(O)c4c(O)c(c(/C=N/N5CCN(C)CC5)c(O)c4c3C2=O)NC(=O)/C(C)=C\C=C[C@H](C)[C@H](O)[C@@H](C)[C@@H](O)[C@@H](C)[C@H](OC(C)=O)[C@@H]1C`, the Potency result is “inactive”.

Regarding `C=CCOC(=O)CC(C)C`, the Potency result was “inactive”.

With `CCCCCCCC(=O)OCC(O)CO` (stereo not given), the Potency result is “inactive”.

Source of the values: PubChem BioAssay (Tox21).
